{
  "source": "PubChem BioAssay AID2685",
  "about": "(National Center for Advancing Translational Sciences (NCATS), 2010)",
  "note": "The whole screen tested about 320,000 compounds, of which about 2,100 (0.66%) were called active. Inconclusive results (about 53%) are left out. Calls follow the shape of the dose curve; as a rule, active = well fitted inhibition curve with a large enough effect in the signal ratio, with a control signal flat (not every such curve was filed as active); inconclusive = small, poorly fitted or top-dose-only effect, or effect the other way, or a change in a side signal; inactive = flat fitted curve, though single readings scatter; the % refers to the signal ratio. This excerpt belongs to a sample that is enriched for actives. Potency is read from the fitted curve at half-maximal effect.",
  "data": [
    {"experiment": "qHTS Assay for Lipid Storage Modulators in Drosophila S3 Cells;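 as to cell number change: cells counted by Cell Tracker Red CMTPX staining in the red channel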; as to lipid storage change, negative = inhibition: % is scaled to controls: 0 for no effect and ±100 for the full control effect", "conditions": "BODIPY lipid droplet fluorescence, 18-24 h, cells fed with added oleic acid; cell number change: measured here: cell count max response; series mostly up to 46.1 µM; lipid storage change, negative = inhibition: at the top concentration", "from_the_text": "NIH Molecular Libraries Probe Production Centers Network [MLPCN] NIH Chemical Genomics Center [NCGC] MLPCN Grant: 1 R03 MH085686-01 Assay Submitter (PI): Beller, Mathias; Max-Planck-Institut fur Biophysikalische Chemie NCGC Assay Overview: Storing lipids as a reservoir for energy or the anabolism of elementary metabolites is a common feature of probably all cells and is conserved from bacteria to humans. The universal cellular lipid storage organelle is the so-called lipid storage droplet (LD). Although ubiquitous, LDs share a simple structure composed of a hydrophobic core that harbors the storage lipids, which is shielded by a droplet-specific phospholipid monolayer to which proteins are attached. The current model of LD biogenesis involves an incorporation of the lipid core into the membrane leaflets of the endoplasmic reticulum (ER) followed by a subsequent budding-like maturation of a LD, which ultimately pinches off. Once released, LD volume can increase by localized lipogenesis or fusion of existing droplet. Storage lipids are re-mobilized enzymatically by lipase activity. Lipase regulation in the adipocyte is heavily studied and involves multiple components including catecholamine signaling, the LD-associated proteins Perilipin and comparative gene identification (CGI-58) and at least two lipases named hormone sensitive lipase (HSL) and adipocyte triglyceride lipase (ATGL). LD regulation outside of the adipocyte is poorly understood and only few components are known. However, there is an urgent need to learn more about ectopic fat depots as mislocalized storage of lipids, for example in the liver or muscle, is an eminent health problem associated with insulin resistance or the metabolic syndrome. We developed a laser-scanning cytometer assay to enable 1,536-well screening and combined the results of the small molecules screen with an RNAi database based on lipid storage.\nTriacsin C (Sigma-Aldrich T-4540), an inhibitor of long-chain fatty acyl CoA synthetase that blocks synthesis of triglycerides, was used as a positive control for lipid under-storage. A total of 23 nL of compound solution of different concentrations were transferred to the assay plates using a Kalypsys pin tool equipped with a 1,536-pin array containing 10-nL slotted pins (FP1S10, 0.457-mm diameter, 50.8 mm long; V&P Scientific). One microliter of oleic acid (400 uM) was added, and the plate was lidded with stainless steel rubber gasket lined lids containing pinholes. […] Fluorescence was detected by excitation of the fluorophores with a 488-nm laser on an Acumen Explorer (TTP Lab Tech). The total intensity in channel 2 (500-530 nm) reflected lipid droplet accumulation. Cells were detected using channel 3 (575-640 nm) with 5-um width and 100-um depth filters. The ratio of the number of objects in PMT channel 2 over the number of objects in PMT channel 3 was also calculated. Percent activity was computed relative to an internal control (100% inhibited lipid droplet deposition due to the presence of 20 uM Triacsin C), which was added to 32 wells/plate.", "units": {"cell number change": "%"}, "values": [
      {"smiles": "O=C(NCCCn1ccnc1)Nc1ccc(Cl)cc1", "lipid storage change, negative = inhibition": "1.02% (inactive)", "cell number change": -5.93},
      {"smiles": "Cc1nc(N2CCCCC2)c2c(-c3cccs3)csc2n1", "lipid storage change, negative = inhibition": "2.23% (inactive)", "cell number change": 4.97},
      {"smiles": "O=C(O)c1c2c(nc3ccc(F)cc13)CCC2", "lipid storage change, negative = inhibition": "-2.17% (inactive)", "cell number change": -14.4},
      {"smiles": "O=C(CCOc1ccccc1)Nc1ccc(S(=O)(=O)N2CCCC2)cc1", "lipid storage change, negative = inhibition": "-4.91% (inactive)", "cell number change": -12},
      {"smiles": "CC(C)(C)OC(=O)NCCCC[C@H](NC(=O)c1[nH]cnc1C(=O)Nc1ccc(CNC(=O)OC(C)(C)C)cc1)C(=O)OC(C)(C)C", "lipid storage change, negative = inhibition": "-17.4% (inactive)"},
      {"smiles": "O=C1c2ccccc2C(=O)c2c(NCCCN(CCO)CCO)cccc21", "cell number change": 7.53, "lipid storage change, negative = inhibition": "13.2% [at 9.22 µM] (inactive)"},
      {"smiles": "CCOc1cc(/C=N/NC(=O)c2cccnc2)ccc1OC(=O)c1ccco1", "outcome": "inactive", "cell number change": -16.1},
      {"smiles": "Cc1ccc2c(c1)C(=O)C(=O)N2CCCOc1ccccc1C", "lipid storage change, negative = inhibition": "0.449% (inactive)", "cell number change": -3.05},
      {"smiles": "O=c1oc(-c2cccs2)nc2sc3c(c12)CCCCC3", "lipid storage change, negative = inhibition": "-9.97% (inactive)", "cell number change": 7.26},
      {"smiles": "Cc1c(Cl)cccc1NC(=S)N1CCC(N(C)CC2CCCO2)CC1", "note": "(stereo not drawn)", "lipid storage change, negative = inhibition": "5.5% (inactive)", "cell number change": 7.58},
      {"smiles": "CCCCOc1ccc(C(O)(CCN2CCOCC2)c2ccccc2)cc1", "note": "(stereo not drawn)", "lipid storage change, negative = inhibition": "-10.2% (inactive)", "cell number change": -14.2},
      {"smiles": "Cc1c(OCC(=O)NCCCN2CCCC2=O)ccc2c3c(c(=O)oc12)CCCC3", "Potency": "8.2 µM (active)", "cell number change": -7.37},
      {"smiles": "CCOc1ccc(CC(C(N)=O)C(N)=O)cc1CN(C)C", "lipid storage change, negative = inhibition": "8.24% (inactive)", "cell number change": -1.24},
      {"smiles": "Cc1cc(NC(=O)c2ccccc2F)on1", "lipid storage change, negative = inhibition": "-4.22% (inactive)", "cell number change": -0.938},
      {"smiles": "O=C(Cc1ccccc1)NCC(=O)N/N=C/c1cccs1", "lipid storage change, negative = inhibition": "7.5% (inactive)"},
      {"smiles": "COc1ccc(S(=O)(=O)Nc2c(C)n(C)n(-c3ccccc3)c2=O)cc1Br", "lipid storage change, negative = inhibition": "16.7% (inactive)", "cell number change": -3.28},
      {"smiles": "COc1cccc(NC(=S)Nc2cc(C(=O)O)ccc2N2CC3CC(C2)c2cccc(=O)n2C3)c1", "note": "(stereo not drawn)", "lipid storage change, negative = inhibition": "-0.148% (inactive)", "cell number change": -20.1},
      {"smiles": "CCOc1ccc(NC(=S)NC(=O)C2CCCC2)cc1", "lipid storage change, negative = inhibition": "-6.34% (inactive)"},
      {"smiles": "COc1ccc(/C=N/OCC(=O)N2CC3(C)CC2CC(C)(C)C3)cc1", "note": "(stereo not drawn)", "lipid storage change, negative = inhibition": "0.198% (inactive)", "cell number change": 10.1},
      {"smiles": "Cc1ccccc1N1C(=O)C(Cl)=C(N2CCCCCC2)C1=O", "lipid storage change, negative = inhibition": "7.54% (inactive)", "cell number change": -0.204},
      {"smiles": "O=C(NCCCO)c1ccc2[nH]c3ccccc3c2c1", "lipid storage change, negative = inhibition": "26.1% (inactive)", "cell number change": -15.6},
      {"smiles": "O=C(Nc1nncs1)c1ccccc1Br", "Potency": "32.6 µM (active)", "cell number change": 9.55},
      {"smiles": "O=C(Cn1nnc2ccccc21)OCC(=O)c1ccccc1", "lipid storage change, negative = inhibition": "-10% (inactive)", "cell number change": -10.5},
      {"smiles": "Nc1nnc(SCc2ccccc2F)s1", "lipid storage change, negative = inhibition": "20.7% (inactive)", "cell number change": 16.1},
      {"smiles": "N#Cc1cc(N2CCCCC2)c([N+](=O)[O-])cc1C#N", "lipid storage change, negative = inhibition": "-18% (inactive)", "cell number change": -3.02},
      {"smiles": "O=C(NCC1CCCC(CNC(=O)Nc2ccc(Cl)cn2)C1)Nc1ccc(Cl)cn1", "note": "(stereo not drawn)", "Potency": "0.082 µM (active)", "cell number change": -15.8},
      {"smiles": "C/C(=N\\O)c1c(O)cc(-c2ccccc2)n(-c2ccccc2)c1=O", "lipid storage change, negative = inhibition": "4.63% (inactive)", "cell number change": 13.2},
      {"smiles": "COc1ccc(-n2nc(C(=O)NCC(=O)N3CCN(Cc4ccccc4)CC3)c3ccccc3c2=O)cc1", "Potency": "0.651 µM (active)", "cell number change": 5.41},
      {"smiles": "CCN(c1ccccc1)S(=O)(=O)c1cc(C(=O)O)ccc1C", "lipid storage change, negative = inhibition": "14.4% (inactive)", "cell number change": -3.04},
      {"smiles": "Cc1ccc(NC(=O)c2ccc(S(=O)(=O)N3CCC(C)CC3)cc2)cc1", "outcome": "inactive", "cell number change": 29.6},
      {"smiles": "Cc1cc(NC(=O)c2ccco2)ccc1NC(=O)c1ccco1", "lipid storage change, negative = inhibition": "-6.74% (inactive)", "cell number change": 11.3},
      {"smiles": "COC(c1ccccc1)c1nnc(CCC(=O)NCCc2ccc(Cl)cc2)o1", "note": "(stereo not drawn)", "Potency": "14.6 µM (active)", "cell number change": -7.97},
      {"smiles": "CCCCc1ccc(CC(=O)Nc2cc(S(=O)(=O)N3CCOCC3)ccc2O)cc1", "Potency": "20.6 µM (active)", "cell number change": -16.2},
      {"smiles": "Cc1cc[n+](CC(=O)N2CCCc3ccccc32)cc1", "lipid storage change, negative = inhibition": "-6.44% (inactive)", "cell number change": -2.96},
      {"smiles": "COc1ccc(NC(=O)COc2ccc3c(c2)CCC3)cc1", "Potency": "8.2 µM (active)"},
      {"smiles": "COc1ccc(N=C2CCS(=O)(=O)c3sccc32)cc1", "lipid storage change, negative = inhibition": "18.8% (inactive)"},
      {"smiles": "Cc1nc(CN2CCCC2=NC#N)n(-c2ccccc2)n1", "lipid storage change, negative = inhibition": "-0.104% (inactive)", "cell number change": 7.55},
      {"smiles": "COC(=O)c1ccc(NC(=S)N2CCCC2)cc1", "lipid storage change, negative = inhibition": "-1.49% (inactive)", "cell number change": -8.77},
      {"smiles": "CC(C)c1ccc(/C=C2\\SC(=O)N(CC(=O)NC3CCS(=O)(=O)C3)C2=O)cc1", "note": "(stereo not drawn)", "Potency": "2.59 µM (active)", "cell number change": -27.6},
      {"smiles": "Cc1ccnc(NC(=O)CCC(=O)N(CC(=O)NC(C)(C)C)Cc2ccc3c(c2)OCO3)c1", "Potency": "23.1 µM (active)", "cell number change": -17.5},
      {"smiles": "Cn1cccc1/C=N/NC(=O)CSc1nc2ccccc2[nH]1", "lipid storage change, negative = inhibition": "15.8% (inactive)", "cell number change": 5.5},
      {"smiles": "Cc1ccc(S(=O)(=O)c2cc3c(=O)n4ccccc4nc3n(C3CCCC3)c2=N)cc1", "outcome": "inactive", "cell number change": -1.32},
      {"smiles": "CCN(Cc1ccccc1)C(=O)CS(=O)(=O)c1ccccc1", "lipid storage change, negative = inhibition": "-5.16% (inactive)", "cell number change": 0.704},
      {"smiles": "O=C(O)c1ccccc1-c1ccccc1C(=O)Nc1cccc(-c2nc3ccccc3o2)c1", "outcome": "inactive", "cell number change": 14.5},
      {"smiles": "Cc1ccc(NC(=O)Cn2nc(-c3ccccc3)nc2-c2ccccc2)c(C)c1", "outcome": "inactive", "cell number change": -8.2},
      {"smiles": "Cc1oc(/N=C/c2ccccc2)c(C#N)c1C", "lipid storage change, negative = inhibition": "9.49% (inactive)", "cell number change": 0.993},
      {"smiles": "CSCCNC(=O)Nc1c(-c2c(Cl)cccc2Cl)noc1C", "lipid storage change, negative = inhibition": "2.52% (inactive)"}
    ]}
  ]
}
